CCHF vOTU inh-1: blocks the CCHF virus ovarian tumor domain protease | 0.55% of 370,000 active | inhibition, % at 11.5 µM | CCHFV vOTU protease, Pep-AMC fluorescence; note: 0% = vehicle wells with enzyme and 100% = no enzyme wells
Mtb hypoxia rep: Mtb hypoxia fluorescent reporter inhibition; M. tuberculosis hypoxia-regulated fluorescent reporter, fluorescence; AID 1159583; fluorescence inhibition, % (concentration not given with the values); 0.1% of 300,000 active; in the data active = fluorescence inhibition mostly above about 23%, no sharp cut-off; inactive = mostly below about 17%
BJeLR lethal: kills HRASV12-expressing BJeLR cells; AID 1554; BJeLR (HRASV12) viability, CellTiter-Glo ATP luminescence, 48 h; 0.17% of 300,000 active; inhibition, % (test concentration not listed); in the data active = inhibition above about 50%
ugtP null kill: growth inhibition of S. aureus ugtP deletion strain; S. aureus RN4220 ugtP deletion, OD600 growth, 16 h; growth inhibition, % (no concentration beside the values); 0.54% of 330,000 active; AID 1259309; in the data active = growth inhibition above about 68%;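 note: plate controls were untreated wells for no effect and antibiotic for full effect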
RN4220 kill: kills Staphylococcus aureus RN4220; S. aureus RN4220 growth, OD600, 16 h; inhibition, % (concentration not given with the values); 0.33% of 330,000 active; in the data active = inhibition above about 85%;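 note: plate controls were untreated cells for no effect and reference antibiotic for full effect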
RecA intein inh: inhibitors of M. tuberculosis RecA intein splicing | P9WHJ3 | cell-free RecA intein splicing, fluorescence | inhibition, % (test concentration not listed) | 0.75% of 290,000 active | AID 2221; in the data active = inhibition above about 30%;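 note: 0% = vehicle wells and 100% = reference inhibitor control wells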
Target sequence (P9WHJ3 whole entry, looked up): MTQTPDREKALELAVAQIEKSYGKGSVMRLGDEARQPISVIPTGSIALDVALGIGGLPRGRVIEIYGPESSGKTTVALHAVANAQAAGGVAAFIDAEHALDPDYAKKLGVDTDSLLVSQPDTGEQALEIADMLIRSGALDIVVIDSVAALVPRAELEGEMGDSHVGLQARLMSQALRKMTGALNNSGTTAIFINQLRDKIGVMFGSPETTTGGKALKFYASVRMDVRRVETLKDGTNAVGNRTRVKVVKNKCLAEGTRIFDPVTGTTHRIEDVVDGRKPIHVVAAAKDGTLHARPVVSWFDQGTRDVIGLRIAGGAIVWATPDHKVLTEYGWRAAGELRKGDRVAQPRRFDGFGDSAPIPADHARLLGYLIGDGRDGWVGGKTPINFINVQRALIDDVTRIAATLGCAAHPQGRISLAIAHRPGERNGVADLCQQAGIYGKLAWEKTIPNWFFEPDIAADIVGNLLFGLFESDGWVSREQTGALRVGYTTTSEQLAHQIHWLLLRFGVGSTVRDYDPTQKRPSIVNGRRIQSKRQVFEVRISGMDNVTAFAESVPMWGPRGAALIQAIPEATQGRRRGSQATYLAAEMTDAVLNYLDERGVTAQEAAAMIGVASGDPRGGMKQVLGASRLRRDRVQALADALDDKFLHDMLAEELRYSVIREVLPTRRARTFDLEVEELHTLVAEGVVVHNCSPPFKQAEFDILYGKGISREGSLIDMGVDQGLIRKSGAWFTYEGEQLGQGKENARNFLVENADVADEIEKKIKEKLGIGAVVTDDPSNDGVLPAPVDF
CCHF vOTU inh-2: confirmation of CCHF virus vOTU protease inhibitors | Recombinant CCHFV vOTU, Pep-AMC fluorescence | 17% of 1,900 active | inhibition, % at 11.5 µM | shares compounds with CCHF vOTU inh-1
An asterisk follows results filed as active; . = no result given. Most compounds without a hit are left out; they make up all but 1.6% or so of the library. Cut-off read from the data, not from the text of the source, unless noted: active = inhibition above about 30%; inactive = the rest.

SMILES	CCHF vOTU inh-1	Mtb hypoxia rep	BJeLR lethal	ugtP null kill	RN4220 kill	RecA intein inh	CCHF vOTU inh-2
O=C(N/N=C\c1c[nH]c2ccccc12)c1ccc(O)cc1	32*	.	1	.	.	-9	-5
CC1CN(C(C)CO)C(=O)c2cccc(NC(=O)c3ccc(-c4nccs4)cc3)c2OC1CN(C)C(=O)Nc1cccc2ccccc12 (configuration not stated)	.	-9	.	-3	-4	.	.
Cc1ccc(C2=NN(C(=O)CCC(=O)O)C(c3cccs3)C2)cc1 (configuration not stated)	-8	5	-12	2	3	0	.
COCc1cc(=O)[nH]c(N=C(N)Nc2ccccc2C)n1	.	18	.	-7	5	.	.
COc1ccc(C(=O)NCCS(=O)(=O)N2CCCC2)cc1	46*	.	6	.	.	2	-23
Nn1cnnc1NN=Cc1ccc(Cl)cc1Cl	.	3	.	2	-4	.	.
CC(C)C1NC(=O)c2cc([N+](=O)[O-])cc(I)c2OCCC(C(N)=O)NC(=O)C(CCC(=O)O)NC1=O (configuration not stated)	.	-4	.	-9	-2	.	.
COc1ccc(OCC(=O)NN=C(C)CC(=O)Nc2cccc([N+](=O)[O-])c2)cc1	.	-7	.	-1	0	.	.
COC(=O)[C@@]12C[C@@H](CC(=O)NCc3ccc(C)o3)C(=O)N(CCc3ccc(OC)c(OC)c3)C1=CCC(C)(C)C2	36*	.	.	.	.	.	-4
COc1ccc(-n2c(C)cc(/C=N/Nc3nnc(C)n3N)c2C)cc1	91*	.	2	.	.	-1	-8
CCCCNC(=O)c1cccc(S(=O)(=O)N2CC3(C)CC2CC(C)(C)C3)c1 (configuration not stated)	31*	1	.	-1	7	.	14
Cc1ccc2[nH]c3c(c2c1)CCc1cn[nH]c1-3	38*	2	3	-39	-2	-3	-23
Cn1c2c(c3ccccc31)CCC2=NO	.	.	.	10	3	.	.
O=C(O)Cn1c2c(c3ccccc31)CCCC2	30*	.	-4	.	.	-21	-17
O=C(CCCC(=O)NC1CCCC1)NC1CCCC1	31*	8	-11	5	4	2	-16
CCc1cccc(NC(=O)CCCn2nc(CC)n3c(cc4occc43)c2=O)c1	1	8	2	-2	-2	-5	.
CC(CC(=O)OCC(=O)NCc1ccc(Cl)cc1)c1ccccc1 (configuration not stated)	33*	-9	.	-4	-6	.	-10
Cc1cccc(OCC(=O)Nc2ccc(CN3CCOCC3)cc2)c1C	35*	6	-6	-2	0	0	-8
C=C(C)C(=O)Nc1cccc(C2=NOC3(C2)CC(C(N)=O)N(C(=O)C=CC=CC)C3)c1 (configuration not stated)	.	5	.	-3	5	.	.
CC(O)C(C(=O)N1CCNCC1)n1cc(CCCCN)nn1 (configuration not stated)	.	4	.	-1	-1	.	.
CCn1c(COc2cccc(C)c2)nnc1SCC(=O)Nc1cccc(C(=O)O)c1	7	.	9	-2	2	-7	.
O=[N+]([O-])c1cncc([N+](=O)[O-])c1Nc1ccccc1Cl	16	6	3	72	55	15	.
O=C(c1ccccc1)N1CCN(C2CCCCC2)CC1	-7	7	-1	-3	-14	-6	.
COC(=O)CC1(c2ccccc2)C(=O)c2ccccc2C1=O	-10	17	-3	6	8	2	.
CC(=O)c1ccc(N2CCN(C(=O)c3ccc(OCc4c(C)noc4C)cc3)CC2)cc1	34*	6	-8	12	7	2	4
SMILES	CCHF vOTU inh-1	Mtb hypoxia rep	BJeLR lethal	ugtP null kill	RN4220 kill	RecA intein inh	CCHF vOTU inh-2
COC1=C(Nc2ccc(OC)cc2)C(=O)c2ccccc2C1=O	59*	-10	15	8	29	6	9
Cc1cc(C)nc(SCC(=O)N/N=C/c2cccn2-c2cccc(C(F)(F)F)c2)n1	30*	.	1	.	.	2	2
CCOC(=O)N1CCN(C2=C(NS(=O)(=O)c3ccc(C)cc3)C(=O)c3ccccc3C2=O)CC1	82*	-10	2	-17	2	-1	81*
Cc1c(C#N)c(O)[nH]c(=O)c1N=Nc1ccc(S(N)(=O)=O)cc1	25	21	0	7	2	-2	.
CC1(Cc2ccc(F)cc2)C(=O)Nc2ccc(S(=O)(=O)NC3CCCCC3)cc21 (configuration not stated)	44*	.	.	.	.	.	-6
COc1cccc(NC(=O)/C=C/c2ccc(S(=O)(=O)N3CCOCC3)cc2)c1	30*	9	.	4	0	.	-17
COc1ccc(C2CC(=O)C=C(C=Cc3ccccc3)C2)cc1OC (configuration not stated)	.	3	.	18	6	.	.
CCCC(=Nc1ccc(N)cc1)C1=C(O)C(C(=O)OC)C(C)(C)CC1=O (configuration not stated)	103*	8	8	-1	3	-2	3
COc1ccc(C(O)c2nc(-c3ccccc3C)cs2)cc1 (configuration not stated)	34*	.	.	.	.	.	4
CCOc1cc(/C=N\NC(=O)OC)ccc1OC(=O)c1ccco1	-5	.	-14	.	.	25	.
N#C/C(C(N)=O)=c1/ccc2c(c1)N1C3=C(CCCC3)CC3CCCCC31N=2 (configuration not stated)	1	.	8	.	.	4	.
Cc1ccc(S(=O)(=O)/N=C2\C=C(NS(=O)(=O)c3ccccc3)C(=O)c3ccccc32)cc1	51*	.	.	.	.	.	29
O=C1c2ccccc2C(=O)c2[nH]c(=O)[nH]c21	79*	.	9	23	44	-2	75*
Cc1cc(=O)c2c(o1)C(=O)c1occc1C2=O	106*	.	.	.	.	.	48*
CCc1nnc(NN=Cc2c(C)[nH]c3ccccc23)n1N	.	9	.	2	12	.	.
CC(C)N(C(=O)Nc1ccc2nsnc2c1)C(C)C	98*	-2	2	7	2	27	67*
O=C(Nc1ncc([N+](=O)[O-])s1)C1CCN(S(=O)(=O)c2cnc[nH]2)CC1	31*	9	-9	3	2	15	-1
Cc1ccccc1S(=O)(=O)N1[C@@H](c2ccc(Br)cc2)C(C(=O)O)=CC[C@H]1c1ccc(Cl)cc1	45*	-9	.	17	11	.	22
COc1cc(-c2ccc(Nc3ccccc3C(=O)O)c(OC)c2)ccc1Nc1ccccc1C(=O)O	51*	0	.	55	27	.	39*

Bioassay records deposited in PubChem BioAssay by several laboratories.
